Among the data in PubChem BioAssay AID651815 (National Center for Advancing Translational Sciences (NCATS), 2012) are Potency values, retold here.

About 1,100 (52%) of roughly 2,100 compounds were called active. Another 29% or so got no clear call; they are omitted. Calls follow the shape of the dose curve; as a rule, active = well fitted inhibition curve with a large enough effect; inconclusive = small, poorly fitted or top-dose-only effect; inactive = no such curve, though single readings can be large or run the other way. So high a share suggests a set chosen from earlier hits. This is one part of the list.
Potency is read from the fitted curve at half-maximal effect.

DNA dC->dU-editing enzyme APOBEC-3F (Homo sapiens), sequence (Q8IUX4 whole entry, looked up): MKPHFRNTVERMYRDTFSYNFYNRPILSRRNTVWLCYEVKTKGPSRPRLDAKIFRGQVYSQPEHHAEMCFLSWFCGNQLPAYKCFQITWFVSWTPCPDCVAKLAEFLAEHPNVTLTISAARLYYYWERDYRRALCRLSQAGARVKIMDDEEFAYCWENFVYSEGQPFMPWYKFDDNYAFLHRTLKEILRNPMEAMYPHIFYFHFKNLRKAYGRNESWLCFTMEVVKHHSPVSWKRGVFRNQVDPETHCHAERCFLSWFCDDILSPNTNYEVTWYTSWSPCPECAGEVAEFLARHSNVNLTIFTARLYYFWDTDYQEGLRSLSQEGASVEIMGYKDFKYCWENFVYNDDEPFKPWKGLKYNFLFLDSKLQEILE

The assay concerns the target DNA dC->dU-editing enzyme APOBEC-3F (Homo sapiens) (UniProt Q8IUX4). In words: qHTS for inhibitors of Vif-A3F interactions: Cherry picks counterscreen. Also: nearly all actives have a fitted effect of over 65% in size. The following applies: HeLa A3F-eYFP/Vif cells, eYFP fluorescence, 24 h; series mostly up to 46.1 µM. In outline:
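Rescue of Vif-driven A3F-eYFP degradation read as cellular eYFP fluorescence after 24 h compound exposure (several concentrations) in stable HeLa cells; MG132 (2 mM stock) as positive control.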
On the technique in general: Quantitative high-throughput screening tests each substance at several concentrations.
On to `CC(=O)Nc1sc(/C(C#N)=C\c2cccc(Cl)c2)nc1-c1ccc(C)cc1`, for which the Potency is 11.6 µM (active). For the molecule `COC(=O)c1sc2cc([N+](=O)[O-])cc(SCC(C)C)c2c1N`, the Potency is 11.6 µM (active). With `COc1ccc2oc(=Nc3ccccc3)c(-c3nc4ccccc4[nH]3)cc2c1` the figure was 20.6 µM (active).

For the molecule `COc1ccccc1C1=NOC(COc2ccc3c(C)cc(=O)oc3c2)C1` (stereo not given), the Potency was 1.12 µM (active).

In the case of `O=C(c1[nH]c(C(F)(F)F)nc1-c1ccccc1)N1CCN(c2cccc(C(F)(F)F)n2)CC1`, the Potency is 2.8 µM (active). With `CCOC(=O)N1CCC(Nc2nc3ccccc3n3nnnc23)CC1` the figure was 18.4 µM (active); with `Cc1cccc2cc(C#N)c(SCC(=O)N3CC(=O)Nc4ccccc43)nc12`, 7.9 µM (active); with `CC(=O)N1CCc2c(sc(NC(=O)CSc3ccccc3)c2-c2nc3ccccc3s2)C1`, 16.4 µM (active). As for `CC(=O)Nc1ccc(C2=CC(=O)C[C@H](c3ccc(Cl)cc3)C2)cc1`, the Potency is 20.6 µM (active). With `O=C(Oc1ccc(Cl)c2cccnc12)c1ccco1` the entry was “inactive”. With `N#Cc1c(Nc2ccccc2)[n+]([O-])c2ccc(Cl)cc2[n+]1[O-]` the entry was “inactive”. With `COc1ccc2nc3ccccc3nc2c1NC(=O)c1ccc(Br)cc1` the figure was 16.4 µM (active); with `CC(=O)Nc1ccc(NC(=O)C/C(C)=N/NC(N)=S)cc1`, “inactive”. Take `CCC[N+](C)(C)c1ccc(/C=C/c2ccncc2)cc1`: the Potency was 18.4 µM (active). In the case of `COc1cccc(/C(O)=C/c2nc3ccc(C(=O)NCCc4cccc(C)c4)cc3[nH]c2=O)c1` it was 16.4 µM (active); in that of `C=CCOc1ccc2nc(NC(=O)OC)[nH]c2c1`, 2.5 µM (active). In the case of `N#CC1=C(N)Oc2cc(N)ccc2C1C1CC=CCC1` (stereo not given), the Potency was 5.59 µM (active). With `Cc1ccc(CNc2nc3ccc(Cl)cc3n3nnnc23)cc1` the figure was 11.6 µM (active); with `CCN1CCc2c(sc(NC(=O)c3ccc(S(=O)(=O)N(CC)c4ccccc4)cc3)c2C(N)=O)C1`, 12.5 µM (active); with `Nc1ccc2nc(-c3ccccc3)c(-c3ccccc3)nc2c1`, “inactive”. With `C=C(/C=C/c1ccc(N(C)C)cc1)c1nc2ccccc2s1`, the Potency was 18.4 µM (active). In the case of `COc1cc(OC)c(OC)cc1/C=C1\Oc2cc(OCC(=O)N3Cc4ccccc4C[C@H]3C(=O)O)ccc2C1=O` it was 1.84 µM (active); in that of `CSc1nc(N)c(C#N)c(-c2ccccc2Cl)c1C#N`, “inactive”; in that of `Fc1cccc(F)c1/C=N/NC(=S)Nc1cccnc1`, “inactive”. With `Cc1cc2nc3s/c(=C/c4ccc(-c5ccccc5C(=O)O)o4)c(=O)n3c2cc1C` the figure was 11.6 µM (active). In the case of `CCCCCCc1cc2cc(-c3nnc(-c4ccccc4)o3)c(=O)oc2cc1O` it was 3.53 µM (active). With `O=Nc1ccc(O)c2ncccc12`, the Potency result is “inactive”. With `CN(C)c1ccc(/C=C(\C#N)C(=O)Nc2nc3c(s2)CCN(Cc2ccccc2)C3)cc1` the figure was 0.396 µM (active); with `O=c1[nH]c(NCc2ccco2)nnc1Cc1ccccc1Cl`, 12.5 µM (active).

For the molecule `Cc1[nH]c2ccccc2c1/C=C/c1cc[n+](C)cc1`, the Potency is 6.27 µM (active). As to `O=c1c2cc3ccccc3n2cnn1Cc1ccccc1F`, the Potency was 14 µM (active).

For `COc1ccc(CN(C(C)=O)c2cccc(C)c2C)cc1`, the Potency was 15.8 µM (active). With `Cc1noc(C)c1COc1ccc(C(=O)NNC(=O)c2ccccc2)cc1`, the Potency is 4.98 µM (active). In the case of `CCN1C/C(=C\c2cccc([N+](=O)[O-])c2)C(=O)/C(=C/c2cccc([N+](=O)[O-])c2)C1`, the Potency is 2.5 µM (active). In the case of `Cc1nnc(SCC(=O)NCc2ccccc2F)c2nn(-c3ccc(Cl)cc3)c(C)c12` it was 14.6 µM (active); in that of `CCOC(=O)c1ccc(/C=C2/C=C(c3ccccc3)N(c3ccc(Cl)c(C(=O)O)c3)C2=O)cc1`, 20.6 µM (active). With `O=C(NC(=S)N1CCN(c2ccccn2)CC1)c1ccccc1` the entry was “inactive”; with `Nc1c(C(=O)Nc2ccc(S(=O)(=O)N3CCCC3)cc2)sc2nc3ccc(OC(F)(F)F)cc3cc12`, 23.1 µM (active). With `C/C(=N\NC(=O)c1cc(C)nc2ccccc12)c1ccncc1` the entry was “inactive”. With `Cc1cc(/C=C/c2ccnc3ccccc23)ccc1N(C)C`, the Potency was 10.3 µM (active). For the molecule `CN(C)c1ccc(/C=C/c2cc[n+](C)cc2)cc1`, the Potency is 17.7 µM (active). For `COc1cc(C2Sc3ccccc3NC3=C2C(=O)OC3)cc(OC)c1OC` (stereo not given), the Potency is 17.7 µM (active).

As for `CC(C)OC(=O)c1cc(C(=O)c2cc(F)ccc2O)coc1=N`, the Potency was 20.6 µM (active). In the case of `CCOC(=O)c1[nH]c(C)c(C(=O)Nc2ccc(C)cc2C)c1C` it was 2.23 µM (active). With `Cc1cc(C)cc(NC(=O)Cn2cc(C(=O)C3CCCCC3)c3ccccc32)c1` the figure was 16.4 µM (active); with `COc1ccc(/C=C2\Oc3cc(OC(=O)N4CCOCC4)ccc3C2=O)c(OC)c1`, “inactive”.

Take `N#CCSc1ccccc1NC(=O)CN1C(=O)C2CC=CCC2C1=O` (stereo not given): the Potency is 14 µM (active). In the case of `COc1cccc(C(=O)c2sc3nc(-c4ccccc4)cc(C(F)(F)F)c3c2N)c1` it was 2.06 µM (active); in that of `Cc1ccc(C)c(N2CCN(C(=O)c3cccn4c(=O)c5sccc5nc34)CC2)c1`, 15.8 µM (active). With `CCCOc1ccccc1C1CC(=O)Nc2cc3c(cc21)OCO3` (stereo not given) the figure was 3.96 µM (active).

As to `CC(=O)c1cc(NC(=O)c2ccc(C)cc2)c(=O)oc1/C=C/N(C)C`, the Potency is 11.6 µM (active). With `COc1ccc2nc(NC(=S)NC(=O)c3ccco3)sc2c1` the entry was “inactive”.

With `Oc1ccc(C2=NNC(=NCc3ccc4c(c3)OCO4)SC2)c(O)c1`, the Potency was 4.98 µM (active). Turning to `COc1ccccc1NC1=NC(c2ccc(Cl)cc2)N=C(N)N1` (stereo not given), the Potency is 12.5 µM (active).

Regarding `Cc1ccc2c(/C=C/c3c[nH]c4ccccc34)ccnc2c1C`, the Potency was 8.2 µM (active).

Regarding `N=C1S/C(=C\c2ccc(-c3cccc(Cl)c3)o2)C(=O)N1c1nccs1`, the Potency was 18.4 µM (active). With `O=C(Cc1nc2ccccc2[nH]c1=O)c1ccc(Cl)cc1` the figure was 8.2 µM (active). With `Cc1ccc(/C=N/NC(=O)c2ccc3ccccc3c2)s1` the figure was 2.23 µM (active).

In the case of `Cc1ccc(S(=O)c2ccc([N+](=O)[O-])c3nonc23)cc1` (stereo not given), the Potency result was “inactive”. For the molecule `CC1(C)Cc2nc3sc4c(SCC(=O)NCc5ccco5)ncnc4c3cc2CO1`, the Potency is 5.59 µM (active). In the case of `O=[N+]([O-])c1cc(O)c2ncccc2c1` it was “inactive”; in that of `O=C1/C(=C/c2ccc(O)cc2)SC(=S)N1Cc1cccnc1`, “inactive”; in that of `COc1cc2ccccc2cc1C(=O)N/N=C/c1cccs1`, 1.77 µM (active). In the case of `Cc1ccc2c(Cl)c(C)c(N3CCCC3)nc2n1` it was “inactive”; in that of `COc1cccc(/C=N/NC(=O)c2cc3c(OC)c(OC)ccc3[nH]2)c1OC`, 3.53 µM (active); in that of `CCOc1ccc(-c2cc(C(=O)NCCc3ccc(OC)c(OC)c3)c3c(-c4ccc(F)cc4)[nH]nc3n2)cc1`, 16.4 µM (active). With `COc1ccc(C(=O)N/N=C/c2ccccc2OC(=O)c2ccccc2)cc1` the figure was 3.96 µM (active); with `CCOC(=O)c1cc(-c2ccccc2C)n(CC2CC(c3ccc(OC)cc3)=NO2)n1` (stereo not given), “inactive”; with `O=S(=O)(Nc1nc2n(n1)C(c1ccccc1)C=C(c1ccc(Cl)cc1)N2)c1ccccc1` (stereo not given), “inactive”. Consider `Cc1ccc2nc(/C(C#N)=C/c3ccc(-c4ccc(C(=O)OC(C)C)cc4)o3)[nH]c2c1`, for which the Potency is 8.2 µM (active).

As for `CN1/C(=C/C=C(/C#N)C(N)=O)C(C)(C)c2ccccc21`, the Potency is 7.04 µM (active).

With `Cc1cccc2c(=O)n3c(cc12)-c1[nH]c2ccccc2c1CC3`, the Potency was 16.4 µM (active). With `Cc1c(C(=O)Nc2ccc(C(C)C)cc2)sc2nc3n(c(=O)c12)CCC3` the entry was “inactive”; with `Cc1ccc(NC(=O)/C=C/c2ccc([N+](=O)[O-])s2)cc1`, 10.3 µM (active). With `O=C1CC(c2ccccc2)Cc2[nH]c(=O)c(-c3nc(-c4cccc(Cl)c4)cs3)cc21` (stereo not given) the figure was 4.11 µM (active).

For the molecule `COc1ccc2c(n1)Sc1nc3ccccc3nc1N2`, the Potency is 3.26 µM (active). In the case of `COc1ccc(-c2cnc3c(NC=O)cc(-c4ccoc4)cn23)cc1OC` it was 11.2 µM (active); in that of `CCN(CC)c1ccc(/C=C/c2ccccn2)cc1`, 20.6 µM (active). With `CCN1/C(=C/c2cccc[n+]2C)Sc2ccc(OC)cc21` the figure was 20.6 µM (active); with `C=CCN1C=CC(=CC=C(C#N)C#N)C=C1`, 17.7 µM (active); with `Nc1c(C(=O)N/N=C/c2cccnc2)oc2nc(-c3ccccc3)cc(-c3ccco3)c12`, 4.11 µM (active). `CN1C(=O)/C(=C\c2ccc(N(C)C)cc2)OC1=S`: the Potency was 1.98 µM (active). For the molecule `COc1ccc(NC(=O)CN2C(=O)C3(SCC(=O)N3c3ccccc3)c3ccccc32)cc1Cl` (stereo not given), the Potency result is “inactive”.

Regarding `CCCC(=O)NC(c1ccc(OC)cc1)c1ccc2cccnc2c1O` (stereo not given), the Potency entry was “inactive”. In the case of `COc1cc(/C=C2\SC(=S)N(Nc3ncc(C(F)(F)F)cc3Cl)C2=O)ccc1O` it was 20.6 µM (active); in that of `N#C/C(=C/c1ccc(N2CCOCC2)o1)c1ccc(Cl)cc1`, 4.61 µM (active).

`Cc1csc(NC(=O)CCC(=O)N(CC(=O)NC2CCCC2)Cc2ccccc2)n1`: the Potency result is “inactive”.

Consider `Cc1ccnc(NC(=S)NC(=O)/C=C/c2ccco2)c1`, for which the Potency is 11.2 µM (active). Consider `CCCNC(=O)c1ccccc1NC(=O)c1ccc2c(c1)NC(=O)C(C)S2` (stereo not given), for which the Potency is 6.27 µM (active).

As for `CCCOc1ccc(N)cc1N`, the Potency result was “inactive”. With `Cc1nonc1NC(=O)CSc1nc2c(C)cccc2cc1C#N` the figure was 16.4 µM (active).

With `COc1cc2cc(-c3ccc(OC)c(OC)c3C)nc(N)c2cc1OC`, the Potency is 1.77 µM (active).

`CN1CCC(OC(=O)c2cc3cc(Cl)cc(Cl)c3oc2=O)CC1`: the Potency result was “inactive”. With `COc1ccc(Nc2nc3cc(C)ccc3cc2C#N)cc1` the figure was 14.6 µM (active); with `COc1ccc(NC(=O)CSc2nc3c(oc4ccccc43)c(=O)n2Cc2ccco2)cc1Cl`, 18.4 µM (active).
